# HSF-1 act – HSF-1 activators, primary screen, NIH3T3-HGL cells, MG132 stress, luminescence, single point. NIH3T3-HGL HSF-1 luciferase reporter, 8 h; 100% = twice DMSO control signal. activation, % at 9 µM. 1.7% of 300,000 active. AID 504408, 2011;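 active = mean replicate activation of at least 50% with a set share of replicates each reaching 50%; inconclusive = only one of those two conditions met; inactive = mean below 50% and too few replicates reaching it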;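 note: 0% = median of the neutral control wells and 100% = twice that signal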
# TROY signal inh – inhibitors of TROY-driven NF-kB signaling, primary screen, Q293 LMP1-TROYcd cells, NF-kB luciferase, uHTS. Q293 LMP1-TROYcd NF-kB luciferase reporter, 4 h. inhibition, % at 10 µM. 0.98% of 360,000 active. AID 1347056, 2019;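 active = compounds whose plate-normalised and pattern-corrected inhibition of the luciferase reporter signal at the single screening dose is 50% or more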
# HSF1 inh – HSF1 inhibitors in luciferase reporter cells, primary screen, cell-based, NIH3T3, luminescence; NIH3T3-HGL HSE-luciferase, MG132-induced, luminescence 8 h; stronger effect = lower value; activity change, negative = inhibition, % at 7.5 µM (by protocol); 0.77% of 300,000 active; AID 2098, 2009;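 active = more than half of replicate wells show activity change below -50%, luminescence cut by over half; inconclusive = some wells, but at most half, below -50%; inactive = no replicate well below -50%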;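 note: luciferase reports HSF-1 transcriptional activity via heat shock element; 0% = median of DMSO wells and -100% = zero luminescence signal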
# EBV LMP1 NFkB – EBV LMP1-driven NF-kappaB luciferase reporter inhibitors, primary screen, cell-based, luminescence, single point | inhibition, % at 12.5 µM | AID 504558, 2011 | LMP1-induced NF-kappaB luciferase reporter cells | 0.69% of 350,000 active; in the data active = inhibition above about 41%; inconclusive = no clear call, values can overlap the other calls;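 note: 0% = neutral control wells and 100% = reference inhibitor control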
# TWEAK Fn14 block – inhibitors of TWEAK-Fn14 signaling, primary screen, luciferase reporter cells, uHTS. inhibition, % at 10 µM. 2% of 360,000 active. TWEAK-stimulated Fn14 reporter cells, luciferase luminescence, 8 h. AID 1159606, 2016; in the data active = inhibition above about 50%
# LGR2 inh – inhibitors of bursicon-induced LGR2 CRE-luciferase signal, primary screen, cell-based, HEK293, CRE-luciferase reporter, bursicon stimulation; Drosophila bursicon receptor LGR2 (rickets); bursicon-stimulated, 4 h; inhibition, % at 9.99 µM; 0.35% of 380,000 active;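 active = drop in luminescence signal, shown as inhibition above about 50% in the replicate tests, limit read from the data, passing the limit was not always enough; inconclusive = probably only some replicates passing the limit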;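 note: agonist challenge used bursicon conditioned medium at about half maximal strength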
# * hit, by the source's call; u = inconclusive; x = not tested or not shown; ! = not active in a repeat. An excerpt weighted towards active compounds, which were near 3.6% of everything screened.
SMILES,HSF-1 act,TROY signal inh,HSF1 inh,EBV LMP1 NFkB,TWEAK Fn14 block,LGR2 inh
N#CC1=C(N)N2C(=C(C#N)C1c1cccc(Br)c1)Nc1ccccc12 (stereo unspecified),-1.6,72.5*,-2.4,51.8*,94.3*,26.2
COc1ccc(OCC(=O)Nc2ccc3c(c2)nc(CCN2CCCCC2)n3C)cc1,63.5*,2.3,39.8,16.2,4.7,5.6
NNC(=O)c1nn(-c2ccccc2)cc1O,-55.9,x,-55.5*,x,x,x
CCS(=O)(=O)Nc1ccc2c(c1)C(=O)N(C)[C@@H]1CC[C@@H](CC(=O)NC)O[C@@H]1CO2,x,x,x,x,x,6.7
CCC(=O)Nc1ccc2c(c1)OC[C@@H](C)N(C(=O)Cc1cccnc1)C[C@H](C)[C@H](OC)CN(C)C2=O,x,x,x,x,x,-3.1
Cc1cc(C)cc(NS(=O)(=O)c2ccc(NC(=S)Nc3ccccc3)cc2)c1,13.0,2.5,9.8,1.0,3.0,-2.1
C[C@H](CO)N1C[C@H](C)[C@H](CN(C)C(=O)c2ccccn2)Oc2ncc(C3=CCCC3)cc2C1=O,x,x,x,x,x,-3.9
COc1ccc(-c2coc3c(C(=O)Nc4cccc(C(C)=O)c4)cccc23)c(C)c1,x,22.1,x,x,7.5,11.3
Cc1ccc(S(=O)(=O)N[C@@H]2CC[C@@H](CCNC(=O)C3CCCC3)O[C@H]2CO)cc1,x,x,x,x,x,-4.7
CCOC(=O)Cn1nnnc1C(CC)N(Cc1ccccc1)Cc1cc2cc(C)ccc2[nH]c1=O (stereo unspecified),17.6,11.6,7.1,0.4,-11.7,x
COc1ccc(CN(C)C[C@H]2OCCCC[C@H](C)Oc3ccc(NC(=O)c4ccncc4)cc3C(=O)N([C@H](C)CO)C[C@@H]2C)cc1,x,x,x,x,x,-9.5
CCC(=O)Nc1ccc2c(c1)C(=O)N(C)[C@H]1CC[C@@H](CC(=O)NCC3CC3)O[C@@H]1CO2,x,x,x,x,x,10.0
CCCOC(=O)c1ccc(NC(=O)c2ccoc2C)cc1,56.2*,-14.1,33.3,2.7,-57.0,x
CSc1ccccc1NC(=O)C(=O)c1c[nH]c2ccccc12,61.5*,-33.9,27.0,-35.7,-6.8,-40.7
CCOC(=O)c1sc(=NC(=O)c2ccccc2)n(C)c1C,61.3*,-5.0,13.8,-30.6,16.5,-45.1
Nc1nc(N)nc(-c2cccc([N+](=O)[O-])c2)n1,x,5.3,x,x,8.4,-23.4
C[C@H](CO)N1C[C@H](C)[C@H](CN(C)C(=O)c2ccccc2)Oc2ncc(C3=CCCC3)cc2C1=O,x,x,x,x,x,-2.4
Cc1ccccc1NC(=O)/C(C#N)=C/c1ccc[nH]1,19.3,-50.0,11.2,-17.4,-28.1,-33.5
NNC(=O)c1ccc(O)cc1O,-90.8,-15.4,-87.9*,-5.1,13.3,-6.1
O=C(CCCOc1ccccc1)N1CCN(c2ccccc2)CC1,24.0,-47.0,18.6,86.2*,-10.6,-58.9
COc1cccc(NC(=O)NCc2ccccc2F)c1,21.0,-32.4,10.8,-19.4,-13.3,-18.4
O=C(N/N=C/c1ccc(O)cc1O)c1ccc(CN2C(=O)c3cccc4cccc2c34)cc1,14.4,-9.5,9.8,50.2*,-44.4,25.3
CCC(=O)N(C)C[C@@H]1Oc2cc(Br)ccc2S(=O)(=O)N([C@@H](C)CO)C[C@H]1C,x,x,x,x,x,11.9
O=C(COc1ccc(Cl)cc1)Nc1ncc([N+](=O)[O-])s1,77.8*,48.4,45.3,19.9,79.2*,35.2
Cc1cccc(-n2c(O)c(C=Nc3c(C)n(C)n(-c4ccccc4)c3=O)c3ccccc3c2=O)n1,-8.6,0.4,-5.5,58.1*!,9.8,-6.1
SMILES,HSF-1 act,TROY signal inh,HSF1 inh,EBV LMP1 NFkB,TWEAK Fn14 block,LGR2 inh
O=C(Nc1cccc(S(=O)(=O)N2CCOCC2)c1)c1ccc2c(=O)n3c(nc2c1)CCCCC3,-3.1,31.8,-11.3,10.0,31.3,27.8
COCCc1nc2ccc(C(=O)N(C)Cc3cccc(-n4nc(C)cc4C)c3)cc2o1,-6.2,60.4*,0.1,-2.1,-1.8,-12.1
COCCn1c(Cc2ccccc2)nnc1SCC(=O)Nc1oc(C)c2c(C)n[nH]c(=O)c12,-3.4,57.5*,-8.8,-5.8,6.0,0.6
Clc1ccccc1-c1ncc2ccccn12,168.5*,-11.0,128.9,-9.7,-4.8,-19.4
CCCN1[C@@H]2Cn3c(ccc(-c4ccccc4)c3=O)[C@H]1[C@@H](C(=O)N1CCCCC1)[C@@H]2CO,x,x,x,x,x,-12.5
CO[C@@H]1CN(C)C(=O)c2ccc(NS(=O)(=O)c3ccccc3C)cc2OC[C@@H](C)N(S(C)(=O)=O)C[C@H]1C,x,x,x,x,x,-14.5
COc1ccccc1-c1ccc([C@H]2[C@@H](CO)N[C@@H]2CNC(=O)C2CCCC2)cc1,x,x,x,x,x,3.8
CNC(=O)Cn1nc(C)c2ccccc2c1=O,-82.4,3.7,-78.3*,-7.5,-11.4,x
COc1ccc(N=C2NN=C(c3ccc4c(c3)OCCO4)CS2)cc1,-10.8,7.4,-6.1,-28.6,6.9,x
CCCC(=O)Nc1nc2ccc(NC(=O)c3ccccc3F)cc2s1,3.6,-13.4,9.5,-11.3,1.9,-12.2
CCCC#Cc1ccc([C@@H]2[C@H](CO)N3C(=O)CN(C(=O)Nc4ccc(F)cc4)C[C@@H]23)cc1,x,x,x,x,x,22.0
COc1ccc(S(=O)(=O)N(C)C[C@H]2OCCCC[C@@H](C)Oc3ccc(N(C)C)cc3C(=O)N([C@@H](C)CO)C[C@H]2C)cc1,x,x,x,x,x,3.8
CC(C)c1ccc(OCC(=O)NN2C(=O)c3ccccc3C2=O)c(Br)c1,-21.0,-17.0,0.5,5.9,68.7*,0.1
O=S1(=O)C=C(Sc2nnc(-c3ccccc3)o2)c2ccccc21,-17.6,62.3*,-4.3,7.7,103.1*,x
COc1cc(S(=O)(=O)NCc2ccncc2)c(OC)cc1Br,-2.8,16.2,-2.7,6.8,13.9,16.4
O=[N+]([O-])c1ccc(N/N=C/c2ccccc2O)cc1,72.7*,31.6,69.8,2.1,3.6,-82.7
COc1ccccc1NC(=O)N[C@H]1CC[C@@H](CCNS(=O)(=O)c2ccc(F)cc2)O[C@H]1CO,x,x,x,x,x,12.0
O=C(Nc1ccc(NC(=O)c2ccco2)cc1)c1ccc2c(c1)OCO2,5.7,x,-2.2,2.5,67.6*,-25.6

# Assay outcomes as filed in PubChem BioAssay.
